Source: PubChem BioAssay (EPA / NIEHS)
Activity calls are given as the source filed them. The calls were made as follows: active = hit-call score of the fitted dose curve at least 0.9, where 1 is the maximum; inactive = score below 0.9.

Test: CEETOX_H295R_OHPROG_noMTC: CeeTox H295R High-throughput Steroidogenesis Assay for OH-Progesterone (OHPROG), maximum tolerated concentration (MTC) filtered results only (AID 2283914)
Details: actives raise or lower the signal
Outline: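 Forskolin 10 uM, 48 h prestim → test cmpd in DMSO (0.1% final), 48 h → medium MTBE extraction → LC-MS/MS quant of 17alpha-OH-progesterone. Bidirectional fit vs DMSO; no MTT-based MTC filtering.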

Compound	AC50	outcome
O=C(NS(=O)(=O)/C=C/c1ccccc1)c1ccc(F)cc1Cl	5.24 µM (active)	
CCCCC(CC)COC(=O)c1ccc(C(=O)OCC(CC)CCCC)cc1 (stereo unspecified)		inactive
CC(C)=CCC/C(C)=C\CO		inactive

Test: CEETOX_H295R_PROG_noMTC: CeeTox H295R High-throughput Steroidogenesis Assay for Progesterone (PROG), maximum tolerated concentration (MTC) filtered results only (AID 2283920)
Details: actives raise or lower the signal
Outline: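 H295R cells; forskolin 10 uM x 48 h prestim; test cpd 48 h, 0.1% DMSO final; media progesterone via LC-MS/MS; bidirectional fit vs DMSO; no MTT-based MTC filter applied.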

Compound	outcome
O=C(NS(=O)(=O)/C=C/c1ccccc1)c1ccc(F)cc1Cl	inactive
CCCCC(CC)COC(=O)c1ccc(C(=O)OCC(CC)CCCC)cc1 (stereo unspecified)	inactive
CC(C)=CCC/C(C)=C\CO	inactive
